Assay results as given in PubChem BioAssay (NCATS).
Inconclusive results are not listed. Where a call stands in place of a potency, no number is given. Active and inactive are the calls of the source. Unless noted, the call rests on the fitted dose curve; in most records, active means well fitted curve in the direction sought with a large enough effect; inconclusive means small, poorly fitted or top-dose-only effect, or another doubt; inactive means no such curve, though single readings can be large; an effect the other way counts as inactive or inconclusive.

Experiments:
[1] = qHTS assay for measurement of the activity of small molecule inhibitors on Zika virus induced Caspase-3 activity in human iPSC derived neural progenitor cells (hNPCs) (AID 1224857); details: hNPCs ZIKV-induced caspase-3/7, Caspase-Glo luminescence, 6 h; series mostly up to 45.7 µM; further: nearly all actives have a fitted effect of over 65% in size
Outline: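 Zika virus (2 FFU/cell) infection of human iPSC-derived NPCs, 6 h, following 1 h compound preincubation. Read-out: Caspase-Glo 3/7 luminescence.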

[2] = qHTS assay for measurement of the activity of small molecule inhibitors on Zika virus induced Caspase-3 activity in human astrocytoma cells (AID 1224859); details: SNB-19 ZIKV-induced caspase-3/7, luminescence, 6 h; series mostly up to 45.7 µM
Outline: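 Caspase activation in ZIKV-infected SNB-19 cells (2 FFU/cell, 6 h) measured by Caspase-Glo 3/7 luminescence after 30 min RT; compound pre-incubated 1 h; normalised to uninfected and infected controls.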

[3] = qHTS assay to identify small molecule inhibitors of chordoma cells - UCH-1 (AID 1259355); details: UCH-1 chordoma viability, CellTiter-Glo, 48 h, combination, with auranofin plus four topoisomerase inhibitors; series mostly up to 46.1 µM; further: nearly all actives have a fitted effect of over 55% in size
Outline: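 A 48hr growth-inhibition format: each drug tested at 15 concentrations together with added auranofin, camptothecin, doxorubicin, rubitecan and topotecan, with cell viability quantified as CellTiter-Glo luminescence.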

[4] = qHTS assay to identify small molecule inhibitors of chordoma cells - UCH-2 (AID 1259356); details: UCH-2 chordoma viability, CellTiter-Glo ATP luminescence, 48 h; series mostly up to 46.1 µM
[5] = qHTS profiling for inhibitors of Plasmodium falciparum (DD2) proliferation (AID 743323; call rule not given here); details: lower = more inhibition; at 28.7 µM (top of the series) unless noted
Outline: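 Parasite proliferation measured via DNA-dye fluorescence, as uninfected erythrocytes lack DNA. Cultures at 0.3% parasitemia and 2.5% hematocrit incubated 72 h with compound; signal scaled between vehicle and 0.29 uM artemisinin wells.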

[6] = qHTS profiling for inhibitors of Plasmodium falciparum (HB3) proliferation (AID 743324); details: Plasmodium falciparum HB3 blood-stage proliferation; at 28.7 µM (top of the series) unless noted
Outline: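 SYBR Green fluorescence (485 ex/535 em) of lysed cultures, incubated overnight at room temperature in the dark, quantifies parasite DNA. Infected erythrocytes at 0.3% parasitemia and 2.5% hematocrit were exposed 72 h; values normalized to DMSO and 0.29 uM artemisinin controls.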

N[C@H]1C(O)O[C@H](CO)[C@@H](O)[C@@H]1O (some centres not stated)
outcome [1]: inactive
outcome [2]: inactive
Potency [3]: inactive
outcome [4]: inactive

CC(=O)CCC(=O)O
outcome [1]: inactive
outcome [2]: inactive
Potency [3]: inactive
outcome [4]: inactive

COc1ccc2cc1Oc1ccc(cc1)C[C@H]1c3c(cc4c(c3Oc3cc5c(cc3OC)CCN(C)[C@@H]5C2)OCO4)CCN1C
outcome [1]: inactive
outcome [2]: inactive
activity, negative = inhibition [3]: -13.6% [at 1.88 µM] (inactive)
outcome [4]: inactive

CC(COc1ccccc1)NC(C)C(O)c1ccc(O)cc1 (configuration not stated)
outcome [1]: inactive
outcome [2]: inactive
Potency [3]: inactive
outcome [4]: inactive

CNCCCC1c2ccccc2C=Cc2ccccc21
outcome [1]: inactive
outcome [2]: inactive
outcome [4]: inactive

CNCCC(Oc1ccc(C(F)(F)F)cc1)c1ccccc1 (configuration not stated)
outcome [1]: inactive
outcome [2]: inactive
outcome [4]: inactive

Nc1ccc(S(=O)(=O)Nc2nccs2)cc1
outcome [1]: inactive
outcome [2]: inactive
Potency [3]: inactive
outcome [4]: inactive

CCN(CC)CCOC(=O)C1(C2CCCCC2)CCCCC1
outcome [2]: inactive

NC(=O)c1ncn([C@@H]2O[C@H](CO)[C@@H](O)[C@H]2O)c1N
activity, percent of control [5]: 121%
outcome [1]: inactive
outcome [2]: inactive
Potency [3]: inactive
outcome [4]: inactive

Cc1c(O)cccc1C(=O)N[C@@H](CSc1ccccc1)[C@H](O)CN1C[C@H]2CCCC[C@H]2C[C@H]1C(=O)NC(C)(C)C
outcome [2]: inactive

O=C(O)Cc1sc(-c2ccccc2)nc1-c1ccc(Cl)cc1
outcome [1]: inactive
outcome [2]: inactive
Potency [3]: inactive
outcome [4]: inactive

O=C1Nc2ccc(Cl)cc2[C@@](C#CC2CC2)(C(F)(F)F)O1
activity, percent of control [5]: 22.7% [at 57.5 µM]
remaining proliferation (% of control), lower = more inhibition [6]: 11.8% [at 57.5 µM]
outcome [1]: inactive
outcome [2]: inactive
Potency [3]: inactive
outcome [4]: inactive

CN(C)CCCO[C@@H]1[C@H]2OC(C)(C)O[C@H]2O[C@@H]1C(O)CO (some centres not stated)
outcome [1]: inactive
outcome [2]: inactive
activity, negative = inhibition [3]: -7.27% [at 1.88 µM] (inactive)
outcome [4]: inactive

CN(C)CCCN1c2ccccc2Sc2ccc(Cl)cc21
outcome [1]: inactive
outcome [2]: inactive
outcome [4]: inactive

O=C1NS(=O)(=O)c2ccccc21
outcome [2]: inactive
Potency [3]: inactive
outcome [4]: inactive

CC(O)CN(CCN(CC(C)O)CC(C)O)CC(C)O (configuration not stated)
outcome [2]: inactive
Potency [3]: inactive
outcome [4]: inactive

NCC(=O)CCC(=O)O
outcome [2]: inactive
Potency [3]: inactive
outcome [4]: inactive

CCOC(CN1CCN(CC(C)C(=O)c2ccccc2)CC1)c1ccccc1 (configuration not stated)
outcome [2]: inactive
Potency [3]: inactive
outcome [4]: inactive

CO/N=C(\C(=O)N[C@@H]1C(=O)N2C(C(=O)O)=C(CSc3nc(=O)c(O)nn3C)CS[C@H]12)c1csc(N)n1
outcome [2]: inactive
Potency [3]: inactive
outcome [4]: inactive

O=C1c2c(O)cccc2Cc2cccc(O)c21
outcome [2]: inactive
Potency [3]: inactive

CN1[C@@H]2CC[C@H]1CC(OC(=O)C(O)c1ccccc1)C2 (some centres not stated)
outcome [2]: inactive
Potency [3]: inactive
outcome [4]: inactive

Nc1ccc(S(=O)(=O)Nc2ccc(Cl)nn2)cc1
outcome [2]: inactive
Potency [3]: inactive
